About 79,000 compounds went through this panel and 15% of them were active in at least one assay; those are over-represented in the sample as a whole. Values without a mark were called inactive. No stated cut-off is given here; in the data, active means growth inhibition above about 70%; inactive means the rest.

The nature of the test: NCI Yeast Anticancer Drug Screen. Data for the sgs1 mgt1 strain (AID 161).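 Further: 0% = growth of cultures given vehicle only.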 As to conditions: S. cerevisiae sgs1 mgt1 strain, at 50.0 µM, hits give high values. In short, it runs like this: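 Read-out: growth inhibition vs vehicle controls. Cells: mutant yeast strain deficient in DNA damage repair.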
Consider `CN(C)NC(=O)Nc1cccc2ccccc12`, for which the growth inhibition was -6.15%.

Take `CCN(CC)CCCC(C)n1c(-c2ccc(OC)cc2)nc2cc(Cl)ccc21` (configuration not stated): the growth inhibition was 26.9%. Then `CCOC(=O)COc1cc2c(cc1C(C)c1ccc(OCc3ccccc3)c(OC)c1)OCO2` (configuration not stated), with -9.7%.

Take `CNC(=O)c1ccccc1Sc1ccccc1`: the growth inhibition was -16.3%. Then `COc1ccc(-c2nnc(-c3ccc(OC)cc3)nn2)cc1`, with -7.1%. On to `O=C1C(CCCS)C(c2ccccc2)=NN1c1ccccc1` (configuration not stated), for which the growth inhibition is 18.4%.

As for `CCOC(=O)C(C)NCc1ccccc1` (configuration not stated), the growth inhibition was -1.4%. Then `COC(=O)c1c(O)c2c(c3c1OC(C)(C)CC3)OC(C)(C)CC2`, with -17.1%. Then `CC(C)(C)SC1C(O)C(CO)OC1n1ccc(Nc2ccccc2)nc1=O` (configuration not stated), with -24.6%.

With `C=C1C(=O)O[C@@H]2[C@H]3[C@H](C)C(=O)C=C[C@]3(C)CC[C@@H]12`, the growth inhibition is 39%. Turning to `COc1cccc(CCNC(=O)Cc2ccccc2CCO)c1`, the growth inhibition is -46.8%.

Consider `O=C1CC(O)C2C(=O)c3c(c(Cl)c4ccccc4c3O)C(=O)C2C1` (configuration not stated), for which the growth inhibition is 10.2%.

In the case of `O=C(O)CNC1CCCC1`, the growth inhibition was 4.35%. To `Cc1ccc(C(=N)c2ccccc2Cc2cccc3ccccc23)c2ccccc12` belongs -30.2%.

With `O=C(/C=C\c1ccccc1)Nc1c(Cl)cc(Cl)cc1Cl`, the growth inhibition was 9.05%.

Take `COc1ccc(/C=C2\N=C(c3ccc([N+](=O)[O-])cc3)OC2=O)cc1Br`: the growth inhibition was 27.5%. Then `CCOC(=O)C(C=C(C)C)(CC)C(=O)OCC`, with -5.7%.

The record behind these values is PubChem BioAssay (NCI).
